Results as given in PubChem BioAssay (NCATS).
Values joined by “and” are separate entries in the source; they are usually repeats but may differ in a detail not shown here. Identical values can stand only once. Results filed as inconclusive are left out. Where a call stands in place of a potency, no number is given. A number with no mark means an inactive call. Active and inactive are the calls of the source. Unless noted, calls come from the whole dose curve; as a rule, active = well fitted curve in the direction sought with a large enough effect; inconclusive = small, poorly fitted or top-dose-only effect, or another doubt; inactive = no such curve, though single readings can be large; an effect the other way counts as inactive or inconclusive.

Tests used:
[1] = Primary qHTS for inhibitors of La Crosse Virus (LACV) - induced cell death in SH-SY5Y cells (AID 1508616);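 note: top concentration of the series differs between compounds; higher means more rescue of cells from virus-induced death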
How it was run: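 Cytopathicity rescue screen: compounds pinned onto SH-SY5Y cells, which are then infected with LACV (MOI 0.01) and held 6 days at 37C. Percent activity is scaled between infected DMSO control and uninfected DMSO control.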

[2] = biological target: Calcium and integrin-binding protein 1 (Homo sapiens) (UniProt Q99828); test: Confirmatory qHTS for Identification of Calcium Integrin Binding Protein 1 (CIB1) Competitor (AID 1508617); note: nearly all actives have a fitted effect of over 65% in size
Calcium and integrin-binding protein 1 (Homo sapiens), sequence (Q99828 whole entry, looked up): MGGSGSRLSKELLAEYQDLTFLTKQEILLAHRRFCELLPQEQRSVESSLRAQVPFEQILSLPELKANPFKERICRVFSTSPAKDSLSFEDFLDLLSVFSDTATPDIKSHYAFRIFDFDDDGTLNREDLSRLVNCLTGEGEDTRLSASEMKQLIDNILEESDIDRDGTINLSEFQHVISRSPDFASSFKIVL
How it was run: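 FP competition: CIB1-GST (1 uM final) in 5 mM HEPES pH 7.4, 125 mM NaCl, 5 mM CaCl2, 0.01% Tween20 preincubated 15 min RT with compounds (up to 114 uM), then FITC-alphaIIb peptide (100 nM), 15 min RT; Ex 480/Em 540.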

[3] = biological target: Calcium and integrin-binding protein 1 (Homo sapiens) (UniProt Q99828); test: Validation qHTS for Identification of Calcium Integrin Binding protein 1 (CIB1) Competitor (AID 1508618)
How it was run: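 Fluorescence polarization with 1 uM CIB1-GST and 100 nM FITC-alphaIIb peptide in HEPES pH 7.4, NaCl, 5 mM CaCl2, Tween20. Compounds at up to 114 uM final, preincubated with protein 15 min; read after 15 min more at RT.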

[4] = Primary qHTS for small molecule stabilizers of the endoplasmic reticulum resident proteome: Secreted ER Calcium Modulated Protein (SERCaMP) assay (AID 1508630)
How it was run: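 The SH-SY5Y reporter protocol was run at 3 concentrations up to 38.3 uM (primary) or 11 concentrations (follow-up): 16 h compound, 100 nM thapsigargin for 4 h, then extracellular luciferase luminescence.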

[5] = A High-Content qHTS Against Drug Library for the Identification of Small Molecules that Inhibit DYT1 Early Onset Primary Dystonia-Associated Cell Pathology (AID 1645839; calls by dose curve; note: series mostly up to about 46 µM)
How it was run: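 High-content imaging quantified EGFP-TorsinA mislocalization in HEK293-derived cells inducibly expressing DYT1 mutant torsinA, after 48 h exposure to compound given together with tetracycline induction. Cell count served as a toxicity channel alongside %pathology.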

[6] = biological target: Cytochrome P450 2D6 (Homo sapiens) (UniProt P10635); test: Cytochrome P450 family 2 subfamily D member 6 (CYP2D6) small molecule antagonists: luciferase biochemical (cell-free) qHTS assay (AID 1645840; active = well fitted curve in the direction sought with a large enough effect in the repeat runs; an effect the other way counts as inactive or inconclusive; note: nearly all actives have a fitted effect of over 55% in size; note: potency is the fitted concentration of half-maximal effect)
Cytochrome P450 2D6 (Homo sapiens), sequence (P10635 whole entry, looked up): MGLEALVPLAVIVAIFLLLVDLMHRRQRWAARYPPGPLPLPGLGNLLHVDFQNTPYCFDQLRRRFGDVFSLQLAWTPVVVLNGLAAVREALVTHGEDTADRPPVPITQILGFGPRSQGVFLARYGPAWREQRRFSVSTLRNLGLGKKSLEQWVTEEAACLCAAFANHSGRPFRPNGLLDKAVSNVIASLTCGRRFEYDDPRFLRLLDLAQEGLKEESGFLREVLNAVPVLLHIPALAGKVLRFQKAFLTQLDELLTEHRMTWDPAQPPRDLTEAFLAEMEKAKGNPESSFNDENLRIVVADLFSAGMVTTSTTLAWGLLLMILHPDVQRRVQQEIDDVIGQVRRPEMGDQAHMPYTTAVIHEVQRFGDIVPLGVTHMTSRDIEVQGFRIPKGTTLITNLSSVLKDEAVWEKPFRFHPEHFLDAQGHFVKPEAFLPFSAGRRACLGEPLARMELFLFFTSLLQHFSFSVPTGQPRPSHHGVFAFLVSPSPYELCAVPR
How it was run: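 P450-Glo CYP2D6 system: proluciferin substrate converted by enzyme to luciferin, read by luminescence proportional to activity. Enzyme-substrate mix with compound 10 min at room temperature, then NADPH regeneration 1 h before detection reagent.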

[7] = biological target: Cytochrome P450 2C9 (Homo sapiens) (UniProt P11712); test: Cytochrome P450 family 2 subfamily C member 9 (CYP2C9) small molecule antagonists: luciferase biochemical (cell-free) qHTS assay (AID 1645842; active = well fitted curve in the direction sought with a large enough effect in the repeat runs; an effect the other way counts as inactive or inconclusive; note: nearly all actives have a fitted effect of over 55% in size; note: potency is the fitted concentration of half-maximal effect)
Cytochrome P450 2C9 (Homo sapiens), sequence (P11712 whole entry, looked up): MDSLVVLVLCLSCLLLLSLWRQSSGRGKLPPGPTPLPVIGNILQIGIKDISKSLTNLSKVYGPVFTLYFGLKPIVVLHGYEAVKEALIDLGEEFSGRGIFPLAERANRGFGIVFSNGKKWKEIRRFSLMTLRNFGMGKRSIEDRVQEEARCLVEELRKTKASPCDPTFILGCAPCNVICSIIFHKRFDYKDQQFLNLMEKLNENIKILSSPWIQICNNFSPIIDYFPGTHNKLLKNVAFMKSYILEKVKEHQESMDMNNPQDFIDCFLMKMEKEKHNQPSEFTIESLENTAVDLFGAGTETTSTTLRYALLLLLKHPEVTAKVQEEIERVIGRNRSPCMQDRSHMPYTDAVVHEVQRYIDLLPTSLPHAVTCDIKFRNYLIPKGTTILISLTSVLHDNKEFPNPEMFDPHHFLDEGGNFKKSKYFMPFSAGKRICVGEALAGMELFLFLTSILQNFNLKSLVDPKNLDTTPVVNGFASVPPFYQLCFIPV
How it was run: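 P450-Glo CYP2C9 system: proluciferin substrate with enzyme in mix containing 0.4% BSA, 10 min at room temperature, then NADPH regeneration solution added and incubated 1 h at 37C. Detection reagent stopped reaction; luminescence read after 20 min as RLU.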

Papain (Carica papaya) = Papain (Carica papaya) (UniProt P00784); test: Primary qHTS assay for inhibitors of the protease papain (AID 1645873);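 note: papain turnover of Z-FR-AMC read as the AMC fluorescence gain over 10 min; series mostly up to about 50 µM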
Papain (Carica papaya), sequence (P00784 whole entry, looked up, the tested form may be a part): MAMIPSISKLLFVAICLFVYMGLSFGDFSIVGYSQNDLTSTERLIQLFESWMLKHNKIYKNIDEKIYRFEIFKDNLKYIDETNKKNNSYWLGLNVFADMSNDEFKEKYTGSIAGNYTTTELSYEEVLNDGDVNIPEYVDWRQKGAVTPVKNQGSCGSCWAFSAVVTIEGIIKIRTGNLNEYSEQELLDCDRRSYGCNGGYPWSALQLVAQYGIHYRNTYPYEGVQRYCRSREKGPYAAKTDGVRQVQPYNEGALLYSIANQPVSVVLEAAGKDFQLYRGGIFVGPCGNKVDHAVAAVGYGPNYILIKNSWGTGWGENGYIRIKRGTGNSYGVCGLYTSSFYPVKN

[8] = Primary qHTS for inhibitors of nuclear receptor binding SET domain protein 2 (NSD2) in an isogenic RCH-ACV NSD2 p.E1099K mutant (9B) (AID 1645876); note: nearly all actives have a fitted effect of over 70% in size; note: potency is the fitted concentration of half-maximal effect
[9] = Primary qHTS for inhibitors of nuclear receptor binding SET domain protein 2 (NSD2) in an RCH-ACV wild type WT cells (2C) (AID 1645877); note: nearly all actives have a fitted effect of over 70% in size; note: potency is the fitted concentration of half-maximal effect
[10] = biological target: Calcium and integrin-binding protein 1 (Homo sapiens) (UniProt Q99828); test: Primary qHTS for Identification of Calcium Integrin Binding Protein 1 (CIB1) Competitor (AID 1508620);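 note: GST tagged CIB1 binding a fluorescein labelled alphaIIb integrin peptide tracer; top concentration of the series differs between compounds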
How it was run: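 CIB1-GST (1 uM final) and compound incubated 15 min at room temperature before adding FITC-alphaIIb peptide tracer (100 nM final). Competition for binding read by fluorescence polarization (ex 480, em 540) after another 15 min at room temperature.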

[11] = Counterscreen qHTS for small molecule stabilizers of the endoplasmic reticulum resident proteome: GLuc-NoTag assay (AID 1508627); note: potency is the fitted concentration of half-maximal effect
How it was run: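 Counterscreen line: SH-SY5Y-GLuc-NoTag cells, treated with compound 19 hr before a 4 hr, 100 nM thapsigargin calcium depletion. Secreted Gaussia luciferase in the medium was measured by luminescence after coelenterazine was added (0.07x final), with cells unlysed.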

[12] = Cell Viability qHTS for small molecule stabilizers of the endoplasmic reticulum resident proteome (AID 1508629); conditions: cell viability counter-screen, 100 nM thapsigargin for final 4 h;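 note: human SH-SY5Y neuroblastoma cells carrying the GLuc-SERCaMP reporter; compound exposure about 46 h in total before the viability read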
[13] = biological target: Cytochrome P450 3A4 (Homo sapiens) (UniProt P08684); test: Cytochrome P450 family 3 subfamily A member 4 (CYP3A4) small molecule antagonists: luciferase qHTS assay (AID 1645841; active = well fitted curve in the direction sought with a large enough effect in the repeat runs; an effect the other way counts as inactive or inconclusive; note: nearly all actives have a fitted effect of over 45% in size)
Cytochrome P450 3A4 (Homo sapiens), sequence (P08684 whole entry, looked up): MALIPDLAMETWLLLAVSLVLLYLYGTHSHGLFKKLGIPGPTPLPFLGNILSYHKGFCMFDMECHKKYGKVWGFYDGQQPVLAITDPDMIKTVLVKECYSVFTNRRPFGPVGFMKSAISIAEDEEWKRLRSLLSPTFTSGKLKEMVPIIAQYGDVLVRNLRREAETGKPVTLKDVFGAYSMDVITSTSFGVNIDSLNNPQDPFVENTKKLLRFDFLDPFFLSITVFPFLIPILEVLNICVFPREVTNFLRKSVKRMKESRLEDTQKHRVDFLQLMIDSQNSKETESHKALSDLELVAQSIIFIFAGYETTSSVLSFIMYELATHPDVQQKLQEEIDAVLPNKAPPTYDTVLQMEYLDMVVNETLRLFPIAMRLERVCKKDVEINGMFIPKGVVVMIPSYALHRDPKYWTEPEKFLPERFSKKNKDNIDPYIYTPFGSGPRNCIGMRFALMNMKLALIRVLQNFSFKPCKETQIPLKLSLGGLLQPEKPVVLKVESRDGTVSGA
How it was run: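 Luminescent CYP3A4 activity readout: compounds plus enzyme-substrate mix 10 min at room temperature, reaction started with NADPH regenerating system for 1 h, stopped with detection reagent, read after 20 min. Ketoconazole served as control.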

| SMILES | Potency [1] | outcome [2] | outcome [3] | Potency [4] | Potency [5] | Potency [6] | Potency [7] | Potency (Papain (Carica papaya)) | Potency [8] | Potency [9] | Potency [10] | Potency [11] | max response [12] | outcome [13] |
| --- | --- | --- | --- | --- | --- | --- | --- | --- | --- | --- | --- | --- | --- | --- |
| NC(=O)c1ncn([C@@H]2O[C@H](CO)[C@@H](O)[C@H]2O)c1O | inactive | inactive | inactive | inactive | inactive | inactive | inactive | inactive | inactive | inactive | – | – | – | – |
| CN(C)CC[C@@H](c1ccc(Br)cc1)c1ccccn1 | inactive | – | inactive | inactive | inactive | 4.9 µM (active) | inactive | inactive | inactive | – | inactive | inactive | – | – |
| NC1=NCC2c3ccccc3Cc3ccccc3N12 (stereo unspecified) | inactive | – | inactive | inactive | inactive | 1.55 µM (active) | inactive | inactive | – | – | inactive | – | – | – |
| COc1ccc([C@@H]2Sc3ccccc3N(CCN(C)C)C(=O)[C@@H]2OC(C)=O)cc1 | inactive | – | inactive | inactive | inactive | inactive | inactive | inactive | inactive | – | inactive | – | – | – |
| CN1CCN(C2=Nc3ccccc3Oc3ccc(Cl)cc32)CC1 | inactive | – | inactive | – | – | 3.89 µM (active) | inactive | inactive | – | – | inactive | inactive | 14.4% | – |
| C(=C\c1ccccc1)/CN1CCN(C(c2ccccc2)c2ccccc2)CC1 | inactive | – | inactive | – | – | – | – | inactive | inactive | inactive | inactive | inactive | – | – |
| c1cnc(N2CCN(Cc3ccc4c(c3)OCO4)CC2)nc1 | inactive | – | inactive | inactive | inactive | 0.871 µM (active) | 11 µM (active) | inactive | inactive | – | inactive | – | – | – |
| CCOC(=O)c1cnc2c(cnn2CC)c1NN=C(C)C | inactive | – | inactive | – | inactive | inactive | 13.8 µM (active) | – | – | – | inactive | inactive | 4.21% | – |
| CCC(=O)c1ccc2c(c1)N(CCCN(C)C)c1ccccc1S2 | inactive | – | inactive | – | – | 0.49 µM (active) | inactive | inactive | – | – | inactive | inactive | – | – |
| CCCCNc1ccc(C(=O)OCCN(C)C)cc1 | inactive | – | inactive | inactive | inactive | – | – | inactive | inactive | – | inactive | inactive | 13.7% and 3.85% and 11.6% | – |
| OCCN1CCN(CCCN2c3ccccc3C=Cc3ccccc32)CC1 | inactive | – | inactive | – | – | 13.8 µM (active) | inactive | – | – | – | inactive | inactive | -5.61% | – |
| COC(=O)[C@@H](N)Cc1ccc(O)c(O)c1 | inactive | – | inactive | – | inactive | inactive | inactive | inactive | – | – | inactive | – | -5.59% | – |
| C[N+](C)(C)CCOC(N)=O | inactive | – | inactive | inactive | inactive | inactive | inactive | inactive | – | – | inactive | – | – | – |
| CN(C)C/C=C(/c1ccc(Br)cc1)c1cccnc1 | inactive | – | inactive | – | – | – | inactive | inactive | inactive | inactive | inactive | inactive | 4.56% | – |
| CC1=C(C)C(=O)C(CCCCC#CCCCC#CCO)=C(C)C1=O | inactive | – | inactive | – | inactive | 4.9 µM (active) | 3.09 µM (active) | inactive | 18.8 µM (active) | 10.6 µM (active) | inactive | inactive | – | – |
| CCc1cccc(N(C)C(N)=Nc2cccc3ccccc23)c1 | inactive | – | inactive | – | – | 0.11 µM (active) | – | inactive | – | – | inactive | 39.8 µM (active) | -28.6% | – |
| c1cc(CN2CCCCC2)cc(OCCCNc2nc3ccccc3s2)c1 | inactive | – | inactive | – | – | 1.74 µM (active) | inactive | inactive | – | – | inactive | inactive | -7.44% | – |
| COc1cc(C(=O)OCCCN2CCCN(CCCOC(=O)c3cc(OC)c(OC)c(OC)c3)CC2)cc(OC)c1OC | inactive | – | inactive | – | – | – | – | inactive | – | 23.7 µM (active) | inactive | inactive | -32.9% | – |
| NC(N)=N/N=C/c1c(Cl)cccc1Cl | inactive | – | inactive | inactive | inactive | 9.77 µM (active) | inactive | inactive | – | – | inactive | – | – | – |
| O=C(CCCN1CCC(O)(c2cccc(C(F)(F)F)c2)CC1)c1ccc(F)cc1 | inactive | – | inactive | – | inactive | – | inactive | inactive | – | – | inactive | – | -8.14% | – |
| CC(C)(C)NCC(O)c1cc(O)cc(O)c1 (stereo unspecified) | inactive | – | inactive | inactive | inactive | inactive | inactive | – | – | – | inactive | – | – | – |
| O=C(O)CN(CCN(CC(=O)O)CC(=O)O)CCN(CC(=O)O)CC(=O)O | inactive | – | inactive | inactive | inactive | inactive | inactive | inactive | inactive | – | inactive | inactive | 25% | – |
| CN(C)C(=O)Oc1cccc([N+](C)(C)C)c1 | inactive | – | inactive | inactive | inactive | inactive | inactive | inactive | inactive | – | inactive | – | – | – |
| O=c1[nH]c(=O)n([C@H]2C[C@H](O)[C@@H](CO)O2)cc1Br | inactive | – | inactive | inactive | inactive | inactive | inactive | inactive | 0.841 µM (active) | – | inactive | – | – | – |
| CC(=O)Nc1nnc(S(N)(=O)=O)s1 | inactive | – | inactive | inactive | inactive | inactive | inactive | inactive | inactive | inactive | inactive | – | – | inactive |
